# Laboratory results taken from PubChem BioAssay (NCI).
# About 79,000 compounds went through this panel and 15% of them were active in at least one assay; those are over-represented in the sample as a whole. Values without a mark were called inactive. Calls of active or inactive are those of the source. Cut-off read from the data, not from the text of the source: active = growth inhibition above about 70%; inactive = the rest.
# Assay: NCI Yeast Anticancer Drug Screen. Data for the rad50 strain (AID 155);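 note: 0% = growth of vehicle-only cultures of the same strain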
# Details: S. cerevisiae rad50 strain growth inhibition, active compounds read high
# Experimental: Growth inhibition of yeast strains with defined genetic alterations is measured as a screen for potential anti-cancer activity. Selected strains with alterations in DNA damage repair or cell cycle control were exposed to compounds and growth inhibition was measured relative to vehicle treated controls. The strain used in this assay is rad50
# [1] = at 5.0 µM (retest, dose inferred, filed as 0.5)
# [2] = at 50.0 µM (retest, dose inferred, filed as 5.0)
SMILES,growth inhibition (at 1.2 µM) [%],growth inhibition (at 3.7 µM) [%],growth inhibition [1] [%],growth inhibition (at 11.0 µM),growth inhibition (at 33.0 µM),growth inhibition [2],growth inhibition (at 50.0 µM),growth inhibition (at 100.0 µM)
Cc1ccccc1NC(=O)c1c(C)oc2c1C(=O)c1ccccc1C2=O,-13,-12,6,-1%,7%,33%,82.2% (active),86% (active)
CC1=CN2C(c3ccccc3)=NON(c3ccc(C)cn3)C2C=C1 (stereo not given),6,2,-5,-6%,1%,12%,-4.35%,-11%
O=C1C=CC(=Nc2cccc3c2-c2ccccc2C3=O)O1,3,19,26,79% (active),98% (active),99% (active),99.5% (active),97% (active)
O=c1c2ccccc2nc(-c2cccc([N+](=O)[O-])c2)n1O,14,31,12,76% (active),89% (active),97% (active),97.8% (active),91% (active)
CCC(/C=C/c1ccccc1)=N\Nc1ccc(Cl)cc1,3,9,2,12%,77% (active),83% (active),97.6% (active),93% (active)
